Results on 30 compounds are retold here after PubChem BioAssay (Tox21).

Inconclusive results are not listed. Activity calls are given as the source filed them. Unless noted, calls come from the whole dose curve; as a rule, active = well fitted curve in the direction sought with a large enough effect in the repeat runs; inconclusive = weak or mixed curves; inactive = no such curve, though single readings can be large; an effect the other way counts as inactive or inconclusive.

Test [1] in a line: qHTS assay to identify small molecule antagonists of the estrogen related receptor (ERR) signaling pathway - cell viability counter screen (AID 1224818). Note: potency is the fitted concentration of half-maximal effect.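 Note: viability measured after 17.5 h of compound exposure.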 Conditions: ERR reporter cell line viability counter screen; series mostly up to 46.1 µM. The essentials:
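After a 6 h pre-incubation, ERR cells were dosed by pin tool with compounds, positive/negative controls or DMSO alone. Following 17.5 h at 37 C and 30 min with CellTiter-Fluor, fluorescence was recorded.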

The nature of test [2]: qHTS assay to identify small molecule antagonists of the estrogen related receptor (ERR) signaling pathway (AID 1224819; note: nearly all actives have a fitted effect of over 50% in size; note: potency is the fitted concentration of half-maximal effect). Particulars: ERR reporter cell line, luciferase inhibition; series mostly up to 46.1 µM. The essentials: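 Luminescence readout (One-Glo, 30 min, RT) of ERR cell line after 18 h compound exposure at 37 C; cells seeded 2,000/well, pre-incubated 6 h, compounds pinned from DMSO stocks.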

Test [3] can be described thus: qHTS assay to identify small molecule agonists of the estrogen related receptor (ERR) signaling pathway (AID 1224820). Note: potency is the fitted concentration of half-maximal effect. Particulars: ERR reporter cell line, luciferase agonist mode; series mostly up to 46.1 µM. The essentials:
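ERR reporter cell line (from NTP), 2,000 cells/well, incubated 6 h before compound addition, then 18 h at 37 C. Luminescence measured 30 min after One-Glo reagent at room temperature.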

Test [4] relates to estrogen-related receptor alpha (ERRalpha) with PGC-1alpha coactivator, human. Nature of the test: qHTS assay to identify small molecule antagonists of the estrogen related receptor signaling pathway with the pleiotropic PPARgamma coactivator (PGC) (AID 1224821; calls by dose curve;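 note: lower luminescence signal means antagonism of PGC/ERR signalling; nearly all actives have a fitted effect of over 50% in size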). Conditions: ERR/PGC reporter cell line, luciferase, antagonist mode; series mostly up to 46.1 µM. The procedure, abridged: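 PGC/ERR reporter cell line, plated 6 h before compound addition, then exposed 18 h at 37 °C. Luciferase activity read by luminescence 30 min after One-Glo addition; decrease indicates antagonism.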

The nature of test [5]: qHTS assay to identify small molecule antagonists of the estrogen related receptor signaling pathway with the pleiotropic PPARgamma coactivator (PGC) cell viability counter screen (AID 1224822; note: potency is the fitted concentration of half-maximal effect). Conditions: ERR/PGC reporter cell line viability counter screen; series mostly up to 46.1 µM. The procedure, abridged: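 PGC/ERR cells were plated at 2,000 per well and allowed 6 h to settle before compound addition. Following 17.5 h at 37 C, CellTiter-Fluor reagent was added and fluorescence was read 30 min later.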

Test [6] is described as follows: qHTS assay to identify small molecule agonists of the estrogen related receptor signaling pathway with the pleiotropic PPARgamma coactivator (PGC) (AID 1224823). Note: potency is the fitted concentration of half-maximal effect. Particulars: ERR/PGC reporter cell line, luciferase agonist mode; series mostly up to 46.1 µM. The procedure, abridged: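 PGC/ERR reporter cells seeded 6 h, then exposed to compounds (23 nL in DMSO) for 18 h at 37 C. One-Glo luciferase luminescence read after 30 min at room temperature.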

Regarding `COc1ccccc1CNCCCCCCNCCCCCCCCNCCCCCCNCc1ccccc1OC`, the Potency entry in test [1], in test [2], in test [3], in test [4], in test [5] and in test [6] was “inactive” throughout.

Take `Nc1ncnc2n[nH]c(Nc3ccc(F)cc3)c12`: the Potency result in test [1], in test [2], in test [3], in test [4] and in test [5] was “inactive” in each case. In addition, the Potency in test [6] was 22.8 µM (active).

On to `O=c1c2ccccc2nc2n1CCc1c-2[nH]c2ccccc12`, for which the Potency result in test [1], in test [2], in test [4] and in test [5] was “inactive” each time. Further, the Potency was 2.28 µM (active) in test [3] and 13.3 µM (active) in test [6].

As to `Nc1ccc(N2C(=O)c3ccccc3C2=O)c(Cl)c1`, the Potency result in test [1], in test [2], in test [3], in test [4], in test [5] and in test [6] was “inactive” each time.

Turning to `S=C(S)OC1CC2CC1C1CCCC21` (stereo not given), the Potency result in test [1], in test [2], in test [3], in test [4], in test [5] and in test [6] was “inactive” each time.

As for `CCN(CC)CCCCNc1ncc2cc(-c3c(Cl)cccc3Cl)c(NC(=O)NC(C)(C)C)nc2n1`, the Potency in test [1] is 22 µM (active); in test [2], 2.37 µM (active); in test [5], 13.3 µM (active). Also, the Potency result in test [3], in test [4] and in test [6] was “inactive” in each case.

On to `C=CC(N)CCC(=O)O` (stereo not given), for which the Potency result in test [1], in test [2], in test [3], in test [4], in test [5] and in test [6] was “inactive” in each case.

In the case of `CC(C)(Sc1ccc(CCN(CCCCC2CCCCC2)C(=O)NC2CCCCC2)cc1)C(=O)O`, the Potency result in test [1], in test [2], in test [3], in test [4], in test [5] and in test [6] was “inactive” each time.

With `COc1cc(C(O)CO)ccc1OS(=O)(=O)O` (stereo not given), the Potency entry in test [1], in test [2], in test [3], in test [4], in test [5] and in test [6] was “inactive” in each case.

With `Nc1ccc(-c2ccc3ccccc3n2)cc1`, the Potency result in test [1], in test [2], in test [4] and in test [5] was “inactive” in each case. Further, the values for the Potency in test [3] and in test [6] were 2.46 µM (active) and 1.96 µM (active), respectively.

Take `Nc1nc2c(nc(Br)n2C2OC3COP(=O)(O)O[C@@H]3C2O)c(=O)[nH]1` (stereo not given in full): the Potency result in test [1], in test [2], in test [3], in test [4], in test [5] and in test [6] was “inactive” throughout.

Take `CCCCCCC/C=C\CCCCCCCCC(=O)O`: the Potency result in test [1], in test [2], in test [3], in test [4], in test [5] and in test [6] was “inactive” in each case.

As for `Nc1nc(OCc2ccccc2)c2[nH]cnc2n1`, the Potency entry in test [1], in test [2], in test [3], in test [4], in test [5] and in test [6] was “inactive” in each case.

For `c1ccc2nc(C3=NCCN3)ccc2c1`, the Potency entry in test [1], in test [2], in test [3], in test [4], in test [5] and in test [6] was “inactive” each time.

Turning to `Nc1nc2[nH]c(=O)cnc2c(=O)[nH]1`, the Potency result in test [1], in test [2], in test [3], in test [4], in test [5] and in test [6] was “inactive” throughout.

On to `C[C@H]1CC2C3CCC4=CC(=O)C=C[C@]4(C)[C@@]3(Cl)[C@@H](O)C[C@]2(C)[C@@]1(O)C(=O)CO` (stereo not given in full), for which the Potency entry in test [1], in test [2], in test [3], in test [4], in test [5] and in test [6] was “inactive” throughout.

In the case of `NCCNS(=O)(=O)c1cccc2c(Cl)cccc12`, the Potency result in test [1], in test [2], in test [3], in test [4], in test [5] and in test [6] was “inactive” in each case.

For the compound `CCCCOc1cc(CC2CNC(=O)N2)ccc1OC` (stereo not given), the Potency entry in test [1], in test [2], in test [3], in test [4], in test [5] and in test [6] was “inactive” in each case.

With `CCCCCCCCCC(=O)NC(CN1CCOCC1)[C@H](O)c1ccccc1` (stereo not given in full), the Potency result in test [1], in test [3], in test [4], in test [5] and in test [6] was “inactive” each time. For the same compound, the Potency in test [2] is 17.4 µM (active).

On to `NC1CONC1=O` (stereo not given), for which the Potency entry in test [1], in test [2], in test [3], in test [4], in test [5] and in test [6] was “inactive” throughout.

`C1CCc2nnnn2CC1`: the Potency entry in test [1], in test [2], in test [3], in test [4], in test [5] and in test [6] was “inactive” throughout.

Regarding `O=C(O)C1=CCCNC1`, the Potency entry in test [1], in test [2], in test [3], in test [4], in test [5] and in test [6] was “inactive” each time.

On to `Cc1cccc(C(=O)NCN2CCN(c3ccccc3C#N)CC2)c1`, for which the Potency entry in test [1], in test [2], in test [3], in test [4], in test [5] and in test [6] was “inactive” each time.

On to `CN(C)C(N)=NCCC[C@H](N)C(=O)O`, for which the Potency entry in test [1], in test [2], in test [3], in test [4], in test [5] and in test [6] was “inactive” throughout.

In the case of `CCN(CC)CCn1c(=O)c(Cc2ccc(OC)cc2)nc2ccccc21`, the Potency entry in test [1], in test [2], in test [3], in test [4], in test [5] and in test [6] was “inactive” in each case.

On to `Nc1cc(Cl)c(NC2=NCCN2)c(Cl)c1`, for which the Potency entry in test [1], in test [2], in test [3], in test [4], in test [5] and in test [6] was “inactive” each time.

Turning to `NC1C=CC=C(C(=O)O)C1` (stereo not given), the Potency result in test [1], in test [2], in test [3], in test [4], in test [5] and in test [6] was “inactive” in each case.

For `Cc1cccc(C#Cc2ccccc2)n1`, the Potency entry in test [1], in test [2], in test [4] and in test [5] was “inactive” in each case. Moreover, the Potency in test [3] is 12.8 µM (active); in test [6] it was 9.44 µM (active).

Take `CN=C(N)NCCC[C@H](N)C(=O)O`: the Potency entry in test [1], in test [2], in test [3], in test [4], in test [5] and in test [6] was “inactive” throughout.

In the case of `NCCCCNCCCN`, the Potency result in test [1], in test [2], in test [3], in test [4], in test [5] and in test [6] was “inactive” throughout.
